Our source for the potency estimated from few doses values is article PMC11062922 (Nature Chemical Biology, 2023).

Structures are written as SMILES. Read-outs that look alike come from different tables or passages of the source.

Common to all, as to parameters: species or system human, MV4-11 + K-562 + COLO205 + SK-N-BE2 + OVCAR-8
In one assay the test system is IKBKE. To be noted: read-out: apparent Kd; compound concentrations:100 nM and 1000 nM (sheet 'Samples'); n = 1.
In another assay the test system is ERN1. Particulars: read-out: apparent Kd, compound concentrations: 100 nM and 1000 nM (sheet 'Samples'), n = 1.
The test system of a further assay is MAP4K1. To be noted: read-out: apparent Kd; compound concentrations: 100 nM and 1000 nM (sheet 'Samples'), CATDS: 1.9870950610889799E-2; n = 1.
The next assay relates to TAOK2. To be noted: read-out: apparent Kd, n = 1.
A further assay relates to ICK. Particulars: read-out: apparent Kd; compound concentrations: 100 nM and 1000 nM (sheet 'Samples'), CATDS: 0.109854156237019; n = 1.
Another assay deals with ATM. To be noted: read-out: apparent Kd; compound concentrations: 100 nM and 1000 nM (sheet 'Samples'), CATDS: 2.5456508312119999E-2; n = 1.
The next assay deals with BMP2K. Particulars: read-out: apparent Kd, compound concentrations: 100 nM and 1000 nM (sheet 'Samples'), n = 1.
The test system of the next assay is FER. Particulars: read-out: apparent Kd, n = 1.
A further assay deals with GRK6. Particulars: read-out: apparent Kd, compound concentrations: 100 nM and 1000 nM (sheet 'Samples'), n = 1.
The next assay has as its system MARK4. To be noted: read-out: apparent Kd, compound concentrations: 100 nM and 1000 nM (sheet 'Samples'), n = 1.
The subject of a further assay is MYLK3. To be noted: read-out: apparent Kd, n = 1.
The test system of another assay is PAK4. To be noted: read-out: apparent Kd, n = 1.
For another assay, the system named is PRKX;PRKY. Particulars: read-out: apparent Kd, compound concentrations: 100 nM and 1000 nM (sheet 'Samples'), n = 1.
The subject of the next assay is RPS6KA6. Particulars: read-out: apparent Kd, n = 1.
Another assay deals with ULK1. To be noted: read-out: apparent Kd, compound concentrations: 100 nM and 1000 nM (sheet 'Samples'), n = 1.
In a further assay the test system is ULK3. To be noted: read-out: apparent Kd, n = 1.
The next assay concerns DCTPP1. Particulars: read-out: apparent Kd, compound concentrations: 100 nM and 1000 nM (sheet 'Samples'), n = 1.
The next assay concerns COX5A. Particulars: read-out: apparent Kd; compound concentrations: 100 nM and 1000 nM (sheet 'Samples'), CATDS: 2.84173796904106E-2; n = 1.
Where [1] appears, read: compound concentrations:100 nM and 1000 nM (sheet 'Samples').

On to `CCn1cc(-c2ccnc3[nH]c(-c4cccc(CN(C)C)c4)cc23)c(-c2ccc(NC(=O)N(C)C)cc2)n1` [GSK1070916], for which the potency estimated from few doses in the assay with IKBKE was 1960 nM.

Take `CC(C)c1nc(-c2cccc(NS(=O)(=O)c3ccccc3)c2)c(-c2ccnc(Nc3ccc4c(c3)CN(C)CC4)n2)s1` [GSK1649598A]: the potency estimated from few doses with ERN1 (CATDS: 1.5593168360276599E-2) was 758 nM; with MAP4K1 it was 381 nM; in the assay with TAOK2 (compound concentrations: 100 nM and 1000 nM (sheet 'Samples'), CATDS: 1.5717541572097499E-2), 739 nM.

In the case of `Cn1cc(C2=C(c3cn(CCCO)c4ccccc34)C(=O)NC2=O)c2ccccc21` [RO0317377-000], in the assay on ICK, the potency estimated from few doses is 1460 nM.

`O=C1N=C(NCc2cccs2)SC1Cc1ccc2ncccc2c1` (stereo not shown) [RO4629078-000]: the potency estimated from few doses is 123 nM in the assay with ATM; 630 nM in the assay on BMP2K (CATDS: 1.0249270291889601E-2); 195 nM with FER (compound concentrations: 100 nM and 1000 nM (sheet 'Samples'), CATDS: 1.87753699623531E-2); 974 nM with GRK6 (CATDS: 8.7219841617169405E-3); 699 nM in the assay with MARK4 (CATDS: 9.8317273929225003E-3); 2170 nM in the assay with MYLK3 (compound concentrations: 100 nM and 1000 nM (sheet 'Samples'), CATDS: 7.0392832090842503E-3). Also, the potency estimated from few doses was 391 nM with PAK4 (compound concentrations: 100 nM and 1000 nM (sheet 'Samples'), CATDS: 1.27068399594295E-2); 1350 nM in the assay on PRKX;PRKY (CATDS: 7.8908157683285005E-3); 301 nM in the assay on RPS6KA6 (compound concentrations: 100 nM and 1000 nM (sheet 'Samples'), CATDS: 1.4576364077707399E-2); 394 nM with ULK1 (CATDS: 1.26661320847058E-2); 1510 nM in the assay with ULK3 (compound concentrations: 100 nM and 1000 nM (sheet 'Samples'), CATDS: 7.6579624487381603E-3).

In the case of `Cl.Cl.Cl.c1ccc(Oc2ccc(Nc3ccnc4cc(-c5ccc(CN6CCNCC6)o5)ccc34)cc2)nc1.c1ccc(Oc2ccc(Nc3ccnc4cc(-c5ccc(CN6CCNCC6)o5)ccc34)cc2)nc1` [GW567142A], the potency estimated from few doses was 1430 nM in the assay on GRK6 (CATDS: 1.87269868098595E-2); 2320 nM in the assay on MYLK3 (compound concentrations: 100 nM and 1000 nM (sheet 'Samples'), CATDS: 1.6491067951183699E-2).

As for `O=C1N=C(NCCc2cccc(Cl)c2)S/C1=C\c1ccc2ncccc2c1` [RO4509201-000], the potency estimated from few doses with DCTPP1 (CATDS: 5.6638769409894603E-2) is 1590 nM.

As for `CS(=O)(=O)CCNCc1ccc(-c2ccc3ncnc(Nc4ccc(OCc5cccc(F)c5)c(C(F)(F)F)c4)c3c2)o1` [GW576484X], the potency estimated from few doses with MARK4 (CATDS: 5.9224998960535298E-2) was 1370 nM.

Take `CCN(CC)CCOc1ccc(Nc2ncc3cc(-c4c(Cl)cccc4Cl)c(=O)n(C)c3n2)cc1` [SB-601273]: the potency estimated from few doses in the assay with TAOK2 (setting [1]) was 1150 nM.

With `Cc1cccc(Nc2nc(NCCN)ncc2C(N)=O)c1` [GSK1292139B], the potency estimated from few doses with PAK4 (compound concentrations: 100 nM and 1000 nM (sheet 'Samples'), CATDS: 9.0340207585202004E-2) is 778 nM.

As for `Cc1cccc(-c2cc(-c3c[nH]nc3-c3ccccn3)ccn2)c1` [GW679395X], the potency estimated from few doses in the assay on ULK3 (setting [1]) is 1450 nM.

As to `COc1cccc(-n2ncc3c(N/N=C/c4ccc(C(=O)NCCN(C)C)cc4)ncnc32)c1.Cl` [GW784307A], the potency estimated from few doses in the assay with BMP2K (CATDS: 2.5475842805915101E-2) was 2050 nM; in the assay on COX5A, 1280 nM.

As for `COc1ccccc1CNC1=NC(=O)/C(=C/c2ccc3ncccc3c2)S1` [RO4503315-000], the potency estimated from few doses with DCTPP1 (CATDS: 6.8298728287036994E-2) is 1390 nM.

Consider `O=C1N=C(NCC(CO)c2ccccc2)S/C1=C\c1ccc2ncccc2c1` (stereo not shown) [RO4582641-000], for which, in the assay on PRKX;PRKY (CATDS: 6.1310776599809498E-2), the potency estimated from few doses is 1910 nM.

Take `CN1C(=O)c2ccccc2N(C)c2nc(Nc3cnn(C4CCNCC4)c3)ncc21` [XMD-17-51]: the potency estimated from few doses in the assay with BMP2K (CATDS: 1.6944830002157098E-2) is 771 nM; with MARK4 (CATDS: 2.0662278149912901E-2), 412 nM; in the assay on TAOK2 (compound concentrations: 100 nM and 1000 nM (sheet 'Samples'), CATDS: 5.5086775745804402E-2), 42.4 nM; in the assay with ULK1 (CATDS: 5.3093581497725799E-2), 45.5 nM.

With `O=C1N=C(NCc2ccccc2)S/C1=C\c1ccc2ncccc2c1` [RO4442080-000], the potency estimated from few doses in the assay on MYLK3 (compound concentrations: 100 nM and 1000 nM (sheet 'Samples'), CATDS: 7.9842207059825906E-2) is 1930 nM; in the assay on PRKX;PRKY (CATDS: 0.10891085030607001) it was 835 nM.

In the case of `COc1cc(/C=N/Nc2ncnc3[nH]ncc23)ccc1O` [GW578748X], in the assay with MYLK3 (setting [1]), the potency estimated from few doses is 2040 nM.

Turning to `COc1cc2ncn(-c3cc(OCCCc4ccccc4)c(C(N)=O)s3)c2cc1OC` [GSK205189A], the results for the potency estimated from few doses with FER (setting [1]), in the assay with PAK4 (setting [1]) and with RPS6KA6 (setting [1]) were 55.1 nM, 1350 nM and 907 nM, respectively.

For `CN(C)Cc1ccc(-c2ccc3c(Nc4ccc(Oc5ccccn5)cc4)ccnc3c2)o1` [GW567148X], the potency estimated from few doses in the assay with FER (compound concentrations: 100 nM and 1000 nM (sheet 'Samples'), CATDS: 2.46743192274099E-2) was 568 nM; with RPS6KA6 (compound concentrations: 100 nM and 1000 nM (sheet 'Samples'), CATDS: 2.11191304038983E-2) it was 847 nM.

Take `CC(=O)N1CCN(c2ccc(Nc3nccc(-c4sc(C(C)C)nc4-c4cccc(NS(=O)(=O)c5cccc(Cl)c5)c4)n3)cn2)CC1` [GSK1660437A]: in the assay with ERN1 (CATDS: 3.4539361157079097E-2), the potency estimated from few doses was 2420 nM.
